Giardia killer: kills Giardia lamblia; AID 540267; activity change, % at 7.66 µM, hits read low; hit rate 0.15% among 340,000; Giardia lamblia trophozoite viability; in the data active means activity change below about -80%; inconclusive means between about -30% and that limit;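 further: parasites exposed to compound for two days anaerobically before the ATP read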
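Anaerobic 48 hrs incubation at 37 deg C of 100 trophozoites/well with test compounds; ATPLite 1-Step luminescence, 15-30 min RT, reports cellular ATP as viability.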
MCF10A rerep: DNA re-replication induction in MCF 10a cells. MCF 10A DNA re-replication, Hoechst nuclear intensity, 48 h. Potency, µM (doses to about 46.1 µM), most hits filed as activators. hit rate 2.9% among 350,000. AID 624296; further: nearly all actives have a fitted effect of over 50% in size
KB-3-1 tox: kills parental KB-3-1 adenocarcinoma cells; AID 1347075; Potency, µM (highest dose often 46.1 µM), hits mostly cytotoxic; hit rate 1.4% among 400,000; KB-3-1 viability, CellTiter-Glo ATP luminescence, 72 h; further: nearly all actives have a fitted effect of over 60% in size
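Parental KB-3-1 viability, qHTS format: 72 h compound exposure, 37 °C; CellTiter-Glo; media-only wells and DMSO plates as controls; concentration-effect fits on corrected data.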
ASM inhibitor: blocks human secretory acid sphingomyelinase; P17405; placental ASM, HMU-PC fluorogenic substrate, 60 min; Potency, µM (top dose mostly 57.5 µM), hits mostly inhibitors; hit rate 0.006% among 340,000
Target sequence (P17405 47-631 limits assumed): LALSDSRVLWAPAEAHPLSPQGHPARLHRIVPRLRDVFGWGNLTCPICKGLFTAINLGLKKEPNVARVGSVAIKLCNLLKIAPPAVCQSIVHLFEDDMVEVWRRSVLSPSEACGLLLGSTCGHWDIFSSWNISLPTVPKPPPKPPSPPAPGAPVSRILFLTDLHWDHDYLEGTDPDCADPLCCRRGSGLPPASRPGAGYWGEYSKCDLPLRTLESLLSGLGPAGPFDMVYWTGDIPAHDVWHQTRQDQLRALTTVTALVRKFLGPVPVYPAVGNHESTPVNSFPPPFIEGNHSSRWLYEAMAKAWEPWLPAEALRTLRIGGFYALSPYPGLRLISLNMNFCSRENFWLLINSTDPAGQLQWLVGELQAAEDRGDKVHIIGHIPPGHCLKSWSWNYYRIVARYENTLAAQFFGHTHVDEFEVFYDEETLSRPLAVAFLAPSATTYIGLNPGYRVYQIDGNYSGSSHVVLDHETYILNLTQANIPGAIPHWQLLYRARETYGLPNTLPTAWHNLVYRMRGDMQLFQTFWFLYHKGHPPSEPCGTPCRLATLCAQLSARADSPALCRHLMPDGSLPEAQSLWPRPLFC
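Fluorogenic HMU-PC substrate (9 uM final) is turned over by placental ASM in 60 min at 37 C after a 10 min compound preincubation. Reaction ended by alkaline stop (pH 10), with fluorescence read at 386/447 nm.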
SW480 rereplic: inducers of DNA re-replication in SW480 colon cancer cells | SW480 DNA re-replication, Hoechst DNA content imaging, 48 h | Potency, µM (titrated, usually from 46.1 µM), hits mostly activators | hit rate 1.8% among 340,000; further: nearly all actives have a fitted effect of over 55% in size
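First, 250 cells per well were seeded. Next, compound or vehicle (23 nL) was pinned in, plates sat 48 hr at 37 C. Finally Hoechst was added for 40 min before fluorescence scanning.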
KB-V1 MDR tox: KB-V1 MDR subline cytotoxicity; KB-V1 MDR cells viability, CellTiter-Glo, 72 h; Potency, µM (doses to about 46.1 µM), most hits filed as cytotoxic; hit rate 3.4% among 400,000; AID 1347076; further: nearly all actives have a fitted effect of over 60% in size
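KB-V1, DMEM (no phenol red) + 10% FBS; cpd pin-transferred, titration series; 72 h, 37 degrees C; CellTiter-Glo, luminescence. Data normalized, curve-fit.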
Of the large screens only hits and unclear results are named; the others gave an inactive call; ! = not confirmed by another sample. An excerpt weighted towards active compounds, which were near 6.9% of everything screened. Unless noted, the call rests on the fitted dose curve; in most records, active means well fitted curve in the direction sought with a large enough effect; inconclusive means small, poorly fitted or top-dose-only effect, or another doubt; inactive means no such curve, though single readings can be large; an effect the other way counts as inactive or inconclusive.

Cc1ccc2cc(C#N)c(N3CCCN(C(=S)NCCCN(C)C)CC3)nc2c1	MCF10A rerep 3.7µM, KB-3-1 tox inconclusive, SW480 rereplic 23µM
O=C(Cn1c(=O)n(-c2ccc(F)cc2)c(=O)c2sccc21)c1ccccc1	KB-V1 MDR tox 21µM
C=CCOC(=O)C1=C(C)NC(SCC)=C(C#N)C1c1ccc(Cl)cc1 (centres undefined)	MCF10A rerep 23µM, KB-3-1 tox inconclusive, SW480 rereplic inconclusive, KB-V1 MDR tox 23µM
COc1ccc(NC(=O)C(C)n2nc(-c3cc(C)ccc3C)c3c(c2=O)CCCC3)cc1 (centres undefined)	KB-V1 MDR tox inconclusive (no result: Giardia killer, MCF10A rerep, ASM inhibitor, SW480 rereplic)
CCNC(=O)c1ccccc1SCc1ccccc1	none
CCn1cc(C(=O)N2CCN(c3cccc(Cl)c3)CC2)c2cc(OC)c(OC)cc2c1=O	MCF10A rerep inconclusive, KB-3-1 tox inconclusive, SW480 rereplic inconclusive, KB-V1 MDR tox 20.6µM!
O=C(Cc1c(F)cccc1Cl)Nc1ccon1	none
CCOC(=O)c1[nH]c(C)c(C(=O)Nc2ccc(Cl)cc2)c1C	none
CN(C)c1ccc(/C=C/c2ccnc3c([N+](=O)[O-])cccc23)cc1	KB-3-1 tox inconclusive (no result: Giardia killer, MCF10A rerep, ASM inhibitor, SW480 rereplic)
COc1ccc(N2CCN(c3ncnc4c3cnn4-c3ccc(F)cc3)CC2)cc1	KB-V1 MDR tox inconclusive (no result: Giardia killer, MCF10A rerep, ASM inhibitor, SW480 rereplic)
C[C@@H]1CCCCO[C@H](CN(C)Cc2ccc(C(F)(F)F)cc2)[C@H](C)CN([C@@H](C)CO)C(=O)c2cc(NC(=O)Cc3ccccc3)ccc2O1	KB-3-1 tox inconclusive, KB-V1 MDR tox 25.9µM (no result: Giardia killer, MCF10A rerep, ASM inhibitor, SW480 rereplic)
O=C1C2C3C=CC(C3=C(c3ccccc3)c3ccccc3)C2C(=O)N1Cc1ccccc1 (centres undefined)	MCF10A rerep inconclusive, KB-3-1 tox inconclusive, SW480 rereplic inconclusive, KB-V1 MDR tox 23µM
Cc1ccc2cc(C(c3nnnn3CC3CCCO3)N3CCCC4(CCCCC4)C3)c(=O)[nH]c2c1 (centres undefined)	KB-V1 MDR tox 15µM
COc1ccc(N(C(=O)Cc2cccs2)C(C(=O)NC2CCCCC2)c2cccn2C)cc1OC (centres undefined)	none
NC(=O)Nc1cc(Cl)ccc1Cl	none
O=C(Nc1ccc(S(=O)(=O)N2CCCC2)cc1)c1cccs1	KB-V1 MDR tox inconclusive
CCCCNc1nc2c(c(=O)n(Cc3ccc(Cl)cc3)c(=O)n2C)n1C	KB-3-1 tox inconclusive (no result: Giardia killer, MCF10A rerep, ASM inhibitor, SW480 rereplic)
CC(=O)c1cccc(NC(=S)NC(=O)c2cccc(C)c2)c1	KB-3-1 tox inconclusive, KB-V1 MDR tox 18µM
O=C(Nc1cccnc1)c1ccc(COc2ccccc2Br)o1	MCF10A rerep 21µM, KB-3-1 tox 16µM, SW480 rereplic inconclusive, KB-V1 MDR tox inconclusive
CCc1cc(=O)oc2cc(OCC(=O)NCc3ccccn3)ccc12	MCF10A rerep inconclusive, SW480 rereplic 12µM
Cc1cc(=O)n2[nH]c(-c3ccc(C(C)(C)C)cc3)cc2n1	MCF10A rerep inconclusive, KB-3-1 tox inconclusive, KB-V1 MDR tox 14.6µM
O=C(COc1ccc2c(-c3ccccc3)cc(=O)oc2c1)NCc1ccccn1	none
Cc1cccc(C(=O)NCc2nnc(SCC(=O)Nc3ccccc3F)n2-c2ccccc2)c1	none (no result: Giardia killer, MCF10A rerep, ASM inhibitor, SW480 rereplic)
CCn1nc(C)c(CCN(C)C(=O)Nc2cc(Cl)c(OC)cc2OC)c1C	none (no result: Giardia killer, MCF10A rerep, ASM inhibitor, SW480 rereplic)
C=CCOC(=O)C1=C(C)NC(SCC(=O)Nc2ccc(C)c(Cl)c2)=C(C#N)C1c1ccco1 (centres undefined)	MCF10A rerep 11µM, SW480 rereplic 11µM
COC(=O)c1ccc(/C=N\N2CCN(Cc3ccc(C)cc3)CC2)cc1	KB-V1 MDR tox 8.2µM
Cc1cc2c([nH]c3ccccc32)c(C)n1	MCF10A rerep inconclusive
COc1ccc(N=C2NN=C(c3c(C)[nH]c4ccccc34)CS2)cc1	MCF10A rerep 18µM, KB-3-1 tox inconclusive, SW480 rereplic inconclusive
CCc1noc(C)c1C(=O)Nc1nc(-c2ccc(OC)cc2OC)cs1	none
COc1cccc(-c2nc(CS(=O)(=O)CC(=O)N3CCN(c4ccccc4)CC3)c(C)o2)c1	none (no result: Giardia killer, MCF10A rerep, ASM inhibitor, SW480 rereplic)
COc1ccc(S(=O)(=O)N2CCCCCC2)cc1C(=O)N(C)Cc1ccc(F)cc1	none (no result: ASM inhibitor)
O=C(COc1ccc(Cl)cc1Cl)N1CCCN(C(=O)COc2ccc(Cl)cc2Cl)CC1	MCF10A rerep inconclusive, KB-3-1 tox inconclusive, SW480 rereplic inconclusive, KB-V1 MDR tox 8.2µM
CC(C)N(C(=O)NC(=O)Nc1ccc(S(=O)(=O)N2CCCC2)cc1)S(C)(=O)=O	MCF10A rerep 0.65µM
O=C(c1ccccc1)c1nn(-c2ccc(Cl)cc2)cc1C(=O)c1cc2ccccc2oc1=O	MCF10A rerep inconclusive, KB-3-1 tox inconclusive, KB-V1 MDR tox 7.31µM
O=C(Nc1ccccc1Cl)c1ccc([N+](=O)[O-])o1	Giardia killer -83, MCF10A rerep 13µM, KB-3-1 tox 23µM, SW480 rereplic 7.3µM
CCN(CC)C(=O)c1sc2nc(-c3ccc(OC)cc3)cn2c1C	KB-V1 MDR tox 3.66µM
CN(C)c1ccc(/C=C2\CCC/C(=C\c3ccccc3)C2=O)cc1	MCF10A rerep 18µM, KB-V1 MDR tox 18µM
Cc1nc(-c2ccccc2)nc2sc(C(=O)c3ccc(F)cc3)c(N)c12	MCF10A rerep 10µM, SW480 rereplic 16µM
Cn1nnnc1SCc1nnc(-c2ccccc2Br)o1	none
COc1cc(NC(=O)c2cc(-c3ccccc3Cl)on2)cc(OC)c1OC	MCF10A rerep 21µM, KB-3-1 tox 6.5µM, SW480 rereplic inconclusive, KB-V1 MDR tox inconclusive
Cc1[nH]c2ccccc2c1C(=O)C(=O)N1CCN(c2cccc(Cl)c2)CC1	MCF10A rerep 20.6µM, KB-3-1 tox inconclusive, ASM inhibitor inconclusive, SW480 rereplic inconclusive
NC(=O)c1cn(-c2ccccc2)nc1-c1cc2ccccc2oc1=O	none
CCCCCOC(=O)CSc1nc2sc3c(c2c(=O)n1-c1ccccc1)CC(C)(CC)OC3 (centres undefined)	none (no result: Giardia killer, MCF10A rerep, ASM inhibitor, SW480 rereplic)
O=C(NC1CCCCC1)C1CCN(S(=O)(=O)N2CCCCCC2)CC1	KB-V1 MDR tox 16µM
CSCCC(NS(=O)(=O)c1ccc2ccccc2c1)C(=O)OCC(=O)c1ccc(C(C)C)cc1 (centres undefined)	SW480 rereplic inconclusive, KB-V1 MDR tox 18.4µM
COc1ccc(NS(=O)(=O)c2cc(C)ccc2NC(=O)c2cc(C)oc2C)cc1	MCF10A rerep 0.65µM, KB-3-1 tox 0.041µM, SW480 rereplic 0.73µM, KB-V1 MDR tox 0.26µM
O=S(=O)(c1ccc2nc(-c3ccccc3)[nH]c2c1)N1CCN(c2cccc(Cl)c2)CC1	MCF10A rerep inconclusive, SW480 rereplic inconclusive

Source: PubChem BioAssay
